Only some compounds are listed: those with a hit (about 2.6% of all), similar ones and a draw of the others.
Anthrax LT inh: blocks cellular internalization of anthrax lethal toxin. Cells, anthrax lethal toxin internalization, FRET ratio (460/530). Potency, µM (top dose mostly 40 µM), for the others: at the highest dose activity change, negative = inhibition, actives largely listed as inhibitors. hit rate 0.67% among 70,000. AID 912; further: on the % scale 0 is the no-effect control and ±100 the full control effect; nearly all actives have a fitted effect of over 50% in size
Prx2 Sm inh: blocks S. mansoni peroxiredoxin 2 enzymatic activity; hit rate 0.07% among 65,000; S. mansoni Prx2 activity coupled to TGR/GSH (TGR is thioredoxin glutathione reductase), NADPH fluorescence loss, qHTS; AID 448; Potency, µM
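Prx2 activity was followed as the loss of NADPH fluorescence (ex 365/em 450 nm), read every 30 sec for 8 min after H2O2 start. The enzyme mix (50 nM Prx2, 25 nM TGR, GSH, NADPH; pH 7.4 phosphate buffer) was incubated with compound for 15 min at room temperature first.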
AmpC inh det: blocks E. coli AmpC beta-lactamase in presence of detergent; P00811; hit rate 0.09% among 71,000; Potency, µM (top dose mostly 28.7 µM), for inactives: at the top dose activity change, negative = inhibition; AID 584; purified AmpC, nitrocefin hydrolysis with detergent; active means well fitted curve in the direction sought with a large enough effect; inconclusive means small, poorly fitted or top-dose-only effect; further: on the % scale 0 is the no-effect control and ±100 the full control effect
Target sequence (P00811 whole entry, looked up): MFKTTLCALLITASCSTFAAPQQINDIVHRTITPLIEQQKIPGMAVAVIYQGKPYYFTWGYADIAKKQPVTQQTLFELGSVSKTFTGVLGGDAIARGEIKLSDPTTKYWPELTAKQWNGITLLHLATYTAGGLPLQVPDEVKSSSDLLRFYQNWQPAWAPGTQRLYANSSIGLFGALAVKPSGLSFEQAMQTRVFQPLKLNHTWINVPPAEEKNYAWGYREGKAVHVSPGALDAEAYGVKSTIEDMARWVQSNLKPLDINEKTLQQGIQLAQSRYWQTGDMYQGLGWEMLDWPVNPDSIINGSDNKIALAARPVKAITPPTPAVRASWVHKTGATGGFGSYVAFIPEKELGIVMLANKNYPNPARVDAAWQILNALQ
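E. coli AmpC (5.3 nM) in 20 mM phosphate pH 7.0 with 0.01% Triton X-100, preincubated 15 min RT with compound; nitrocefin (2 uL of 800 uM stock) hydrolysis followed by 480 nm absorbance every 20 s over 4 min.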
AmpC nodet inh: inhibitors of E. coli AmpC beta-lactamase without detergent; hit rate 1.8% among 71,000; AmpC nitrocefin hydrolysis, absorbance 480 nm, no detergent; Potency, µM (doses to about 28.7 µM), for the others: at the highest dose activity change, negative = inhibition; P00811; further: % of control where 0% means no effect
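Enzyme, pH 7.0 phosphate. Compound titrations were pre-incubated with AmpC for 15 min at room temperature before nitrocefin (stock 800 uM) addition; product formation was recorded at 480 nm every 20 s for 4 min.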
The depositor's hits bear a star; ? = inconclusive; · = not tested or not shown; ! = not confirmed by another sample; [ ] = remark or other dose. Unless noted, the call rests on the fitted dose curve. Potency means the concentration at half of the fitted maximal effect.

SMILES	Anthrax LT inh	Prx2 Sm inh	AmpC inh det	AmpC nodet inh
COc1cc(NS(=O)(=O)c2ccc(NC(=O)COc3ccccc3C)cc2)nc(OC)n1	-12%	>57	-1%	13µM*[single pt active]
O=C(CCCn1c(=O)[nH]c2ccccc2c1=O)N1CCN(c2ccccn2)CC1	12%	>57	12%	3.2µM*[single pt active]
CCC(c1nnnn1Cc1ccco1)N(CCc1ccccc1)Cc1cc2cc(C)ccc2[nH]c1=O (stereo not given)	-18%	>57	1%	16%
C=C(C)c1cccc(C(C)(C)NC(=O)N2CCN(c3ccccn3)CC2)c1	-22%	>57	14%	4µM*[single pt active]
Nc1nc2n(n1)C(c1c(F)cccc1Cl)CC(c1ccc(F)cc1)N2 (stereo not given)	-2%	>57	15%	4µM*[single pt active]
COc1cccc(Cn2nnc(C(=O)Nc3cc(C)ccc3OC)c2N)c1	-7%	>57	11%	4µM*[single pt active]
CN(C)CCCN1c2ccccc2Sc2ccc(Cl)cc21	?	>57	1%[12.8 µM]	52%[12.8 µM]
[Cd+2].[Cl-].[Cl-]	?	·	10%	-8%
Cc1cc(/C=N/n2cnnc2)c(C)n1-c1ccc(OCc2ccc(F)cc2)cc1	13µM*	>57	-3%	99%
Cc1ccc(-n2cnc3c(sc4nccc(N(C)C)c43)c2=O)cc1	6.3µM*	·	12%	40%
Cc1ccc(S(=O)(=O)C2(C(=O)Nc3nccs3)CC2)cc1	-5%	>57	12%	4µM*[single pt active]
O=C1CCc2cc(S(=O)(=O)N3CCN(C(=O)c4ccco4)CC3)ccc2N1	12%	>57	0%	-8%
CCC(C)[C@@H](C(=O)Nc1ccc(OC)c(OC)c1)N1Cc2ccccc2C1=O (stereo not given in full)	9%	>57	13%	4µM*[single pt active]
CC(C)c1ccc(C2CC(=O)N3CN(C)CSC3=C2C#N)cc1 (stereo not given)	-8%	>57	11%	4µM*[single pt active]
N=C(N)SCc1cc(Cl)cc(Cl)c1O	-7%[8 µM]	>57	-5%[5.75 µM]	0%[5.75 µM]
COc1ccc(OC)c(NC2c3ccccc3C(=O)N2Cc2ccc3c(c2)OCO3)c1 (stereo not given)	?	>57	15%	4µM*[single pt active]
COc1ccc(-c2noc(-c3ccc(Br)o3)n2)cc1OC	?	>57	-2%	9%
O=c1cccc2n1C[C@@H]1C[C@H]2CN2CCCC[C@H]12	?	>57	-2%	-5%
CCn1ncc(C2=NOC(C(=O)Nc3c(C)n(C)n(-c4ccccc4)c3=O)C2)c1C (stereo not given)	-3%	>57	8%	4µM*[single pt active]
COCCCNCC(=O)Nc1ccc(OC(F)(F)F)cc1	-28%	>57	-6%	3%
C/C(Cl)=C/CCl	-7%	·	9%	-10%
Cc1ccc(S(=O)(=O)C2(C(=O)Nc3ccc(F)cc3)CC2)cc1	-7%	>57	11%	-7%
CN1CCC[C@@H]1c1cccnc1.O=C(O)c1ccccc1O.O=C([OH2+])c1ccccc1O.O=C([OH2+])c1ccccc1O.O=C([OH2+])c1ccccc1O.[Cu]	-3%[8 µM]	>57	-8%[5.75 µM]	0%[5.75 µM]
N#Cc1c(N2CCCC2)nc(N)c2c(N)nc(N3CCCC3)cc12	-15%	>57	8%	51%
COc1ccc(C)cc1NC(=O)c1nnn(CCc2ccccc2)c1N	-5%	>57	13%	4µM*[single pt active]
SMILES	Anthrax LT inh	Prx2 Sm inh	AmpC inh det	AmpC nodet inh
O=c1oc2ccccc2n1CCc1ccccc1	-4%	>57	-2%	-11%
Cn1c(=O)c(=O)n(C)c2cc(S(=O)(=O)N3CCOCC3)ccc21	-7%	>57	-2%	-16%
CC(=O)OC[C@@H]1O[C@H](C/C=N\O[C@@H]2O[C@H](COC(C)=O)[C@@H](OC(C)=O)[C@H](OC(C)=O)[C@H]2OC(C)=O)C=C[C@@H]1OC(C)=O	-5%[8 µM]	·	·	·
NC(=O)c1cccc2c1C(=O)N(C1CCCCC1)C2	-7%	>57	13%	4µM*[single pt active]
O=C(NCc1ccc2c(c1)OCO2)C1CCCN(S(=O)(=O)c2cccnc2)C1 (stereo not given)	-11%	>57	12%	4µM*[single pt active]
CCCN1C[C@@H](CSC)C[C@H]2c3cccc4[nH]cc(c34)C[C@@H]21	?	>57	0%	21%
